Experimental data taken from ChEMBL document CHEMBL1961873, “Compounds: GSK PKIS; Assays: Nanosyn kinase panel” (2012).
Where “and” joins values, the source holds several entries; their conditions need not be identical. Equal entries are not always repeated.

Legend:
[1] = biological target: Ribosomal protein S6 kinase alpha-6 (Homo sapiens) (UniProt Q9UK32); conditions: at 1 µM;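 note: each value is a mean inhibition of RSK4 from a GSK PKIS panel screen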
[2] = biological target: T1, Serine/threonine-protein kinase Sgk1 (Homo sapiens) (UniProt O00141); conditions: at 0.1 µM
T1 sequence (whole entry): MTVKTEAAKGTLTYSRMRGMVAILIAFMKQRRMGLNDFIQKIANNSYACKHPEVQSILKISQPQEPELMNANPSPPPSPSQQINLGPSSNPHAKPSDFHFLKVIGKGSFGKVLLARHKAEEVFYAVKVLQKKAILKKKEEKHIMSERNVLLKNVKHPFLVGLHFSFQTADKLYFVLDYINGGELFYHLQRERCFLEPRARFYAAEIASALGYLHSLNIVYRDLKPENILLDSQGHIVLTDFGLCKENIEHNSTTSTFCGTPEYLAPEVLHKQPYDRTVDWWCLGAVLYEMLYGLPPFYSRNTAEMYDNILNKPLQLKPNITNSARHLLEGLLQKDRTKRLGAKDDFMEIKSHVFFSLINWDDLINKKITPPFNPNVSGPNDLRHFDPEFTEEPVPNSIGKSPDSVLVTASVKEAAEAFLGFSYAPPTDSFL

[3] = biological target: T1, Serine/threonine-protein kinase Sgk1 (Homo sapiens); conditions: at 1 µM
[4] = biological target: T2, Serine/threonine-protein kinase Sgk2 (Homo sapiens) (UniProt Q9HBY8); conditions: at 0.1 µM
T2 sequence (whole entry): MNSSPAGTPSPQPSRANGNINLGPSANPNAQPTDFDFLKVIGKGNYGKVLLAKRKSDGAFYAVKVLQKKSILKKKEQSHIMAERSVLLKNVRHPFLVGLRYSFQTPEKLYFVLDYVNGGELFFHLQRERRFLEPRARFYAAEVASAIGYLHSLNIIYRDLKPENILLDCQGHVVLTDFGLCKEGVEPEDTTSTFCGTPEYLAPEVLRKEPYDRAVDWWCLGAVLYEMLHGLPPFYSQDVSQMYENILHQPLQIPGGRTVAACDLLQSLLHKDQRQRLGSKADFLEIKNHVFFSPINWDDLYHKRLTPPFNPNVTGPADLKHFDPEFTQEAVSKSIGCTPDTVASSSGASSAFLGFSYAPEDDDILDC

[5] = biological target: T2, Serine/threonine-protein kinase Sgk2 (Homo sapiens); conditions: at 1 µM
[6] = biological target: T3, Serine/threonine-protein kinase Sgk3 (Homo sapiens) (UniProt Q96BR1); conditions: at 0.1 µM
T3 sequence (whole entry): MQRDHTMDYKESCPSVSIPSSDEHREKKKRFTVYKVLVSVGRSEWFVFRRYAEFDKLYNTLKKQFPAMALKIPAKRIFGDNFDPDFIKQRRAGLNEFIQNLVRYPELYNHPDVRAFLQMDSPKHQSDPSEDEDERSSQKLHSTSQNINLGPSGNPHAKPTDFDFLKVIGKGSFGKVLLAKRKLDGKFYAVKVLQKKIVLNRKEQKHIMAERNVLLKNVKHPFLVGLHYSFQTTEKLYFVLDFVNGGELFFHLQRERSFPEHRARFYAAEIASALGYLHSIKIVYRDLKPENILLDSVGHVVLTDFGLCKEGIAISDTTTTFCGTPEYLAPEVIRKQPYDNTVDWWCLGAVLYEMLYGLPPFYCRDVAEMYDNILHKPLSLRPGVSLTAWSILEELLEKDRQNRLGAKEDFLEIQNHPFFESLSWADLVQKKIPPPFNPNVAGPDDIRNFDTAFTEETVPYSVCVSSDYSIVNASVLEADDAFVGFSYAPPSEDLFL

[7] = biological target: T3, Serine/threonine-protein kinase Sgk3 (Homo sapiens); conditions: at 1 µM
[8] = biological target: 5'-AMP-activated protein kinase catalytic subunit alpha-1 (Homo sapiens) (UniProt Q13131); conditions: at 0.1 µM
[9] = biological target: 5'-AMP-activated protein kinase catalytic subunit alpha-1 (Homo sapiens) (UniProt Q13131); conditions: at 1 µM
[10] = biological target: 5'-AMP-activated protein kinase catalytic subunit alpha-2 (Homo sapiens) (UniProt P54646); conditions: at 0.1 µM
[11] = biological target: 5'-AMP-activated protein kinase catalytic subunit alpha-2 (Homo sapiens) (UniProt P54646); conditions: at 1 µM
[12] = biological target: T4, NUAK family SNF1-like kinase 1 (Homo sapiens) (UniProt O60285); conditions: at 0.1 µM
T4 sequence (whole entry): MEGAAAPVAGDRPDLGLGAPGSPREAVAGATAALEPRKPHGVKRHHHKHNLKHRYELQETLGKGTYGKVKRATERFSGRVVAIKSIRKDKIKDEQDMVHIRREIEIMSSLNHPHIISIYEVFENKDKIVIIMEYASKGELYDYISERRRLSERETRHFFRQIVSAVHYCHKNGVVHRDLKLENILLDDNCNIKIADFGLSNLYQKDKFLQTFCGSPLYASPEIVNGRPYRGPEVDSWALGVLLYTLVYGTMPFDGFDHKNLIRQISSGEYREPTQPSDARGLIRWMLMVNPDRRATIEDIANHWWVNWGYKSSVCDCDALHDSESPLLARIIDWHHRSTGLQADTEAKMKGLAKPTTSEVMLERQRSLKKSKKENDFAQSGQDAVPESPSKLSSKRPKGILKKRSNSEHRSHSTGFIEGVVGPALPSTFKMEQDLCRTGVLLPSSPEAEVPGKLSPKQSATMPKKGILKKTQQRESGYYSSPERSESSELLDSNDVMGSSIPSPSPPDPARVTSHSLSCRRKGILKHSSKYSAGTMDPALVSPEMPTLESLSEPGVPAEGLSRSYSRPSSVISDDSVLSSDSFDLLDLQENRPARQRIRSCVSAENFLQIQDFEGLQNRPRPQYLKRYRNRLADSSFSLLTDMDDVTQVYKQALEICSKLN

[13] = biological target: T4, NUAK family SNF1-like kinase 1 (Homo sapiens); conditions: at 1 µM
[14] = biological target: T5, Serine/threonine-protein kinase BRSK1 (Homo sapiens) (UniProt Q8TDC3); conditions: at 0.1 µM
T5 sequence (whole entry): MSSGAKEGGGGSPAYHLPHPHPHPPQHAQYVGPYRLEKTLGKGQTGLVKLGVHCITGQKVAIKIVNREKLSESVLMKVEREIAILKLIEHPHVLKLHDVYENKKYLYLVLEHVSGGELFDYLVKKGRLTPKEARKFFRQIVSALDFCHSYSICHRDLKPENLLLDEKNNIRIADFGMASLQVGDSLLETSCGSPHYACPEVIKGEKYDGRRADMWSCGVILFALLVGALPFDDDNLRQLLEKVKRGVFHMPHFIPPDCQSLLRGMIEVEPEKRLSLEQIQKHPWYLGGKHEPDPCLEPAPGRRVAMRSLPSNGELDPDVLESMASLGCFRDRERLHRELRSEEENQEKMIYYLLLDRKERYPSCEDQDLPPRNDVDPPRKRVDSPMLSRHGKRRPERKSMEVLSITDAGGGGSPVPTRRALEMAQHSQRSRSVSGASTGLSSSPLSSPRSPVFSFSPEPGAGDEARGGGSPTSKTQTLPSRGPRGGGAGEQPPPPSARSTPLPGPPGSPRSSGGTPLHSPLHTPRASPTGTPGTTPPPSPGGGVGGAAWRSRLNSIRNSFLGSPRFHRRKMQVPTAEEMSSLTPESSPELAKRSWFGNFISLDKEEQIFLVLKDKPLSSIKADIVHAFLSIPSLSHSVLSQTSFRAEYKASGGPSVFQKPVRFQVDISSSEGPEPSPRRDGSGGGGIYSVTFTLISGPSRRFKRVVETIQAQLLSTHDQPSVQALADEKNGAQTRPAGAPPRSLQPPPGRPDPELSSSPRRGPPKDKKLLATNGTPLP

[15] = biological target: T5, Serine/threonine-protein kinase BRSK1 (Homo sapiens); conditions: at 1 µM
[16] = biological target: T6, Serine/threonine-protein kinase BRSK2 (Homo sapiens) (UniProt Q8IWQ3); conditions: at 0.1 µM
T6 sequence (whole entry): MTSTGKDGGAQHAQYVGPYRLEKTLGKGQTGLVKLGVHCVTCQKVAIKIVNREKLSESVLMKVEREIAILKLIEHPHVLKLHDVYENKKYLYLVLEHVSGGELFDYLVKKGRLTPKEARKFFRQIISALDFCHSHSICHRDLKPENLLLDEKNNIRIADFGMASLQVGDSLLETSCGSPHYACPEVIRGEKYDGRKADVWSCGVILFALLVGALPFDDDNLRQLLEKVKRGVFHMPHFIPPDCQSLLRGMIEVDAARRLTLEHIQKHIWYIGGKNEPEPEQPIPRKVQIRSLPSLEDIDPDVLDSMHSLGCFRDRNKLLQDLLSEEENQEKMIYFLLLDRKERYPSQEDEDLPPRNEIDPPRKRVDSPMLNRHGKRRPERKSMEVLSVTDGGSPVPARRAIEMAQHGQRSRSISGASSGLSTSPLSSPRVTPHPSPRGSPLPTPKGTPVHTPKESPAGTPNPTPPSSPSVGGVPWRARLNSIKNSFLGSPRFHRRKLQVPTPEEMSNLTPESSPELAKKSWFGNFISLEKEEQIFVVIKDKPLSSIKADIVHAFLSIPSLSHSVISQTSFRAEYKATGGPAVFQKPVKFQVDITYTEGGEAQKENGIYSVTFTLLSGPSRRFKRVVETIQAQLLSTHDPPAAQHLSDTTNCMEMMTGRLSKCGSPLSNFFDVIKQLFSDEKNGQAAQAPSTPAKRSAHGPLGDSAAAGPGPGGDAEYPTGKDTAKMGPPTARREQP

[17] = biological target: T6, Serine/threonine-protein kinase BRSK2 (Homo sapiens); conditions: at 1 µM
[18] = biological target: Calcium/calmodulin-dependent protein kinase type 1D (Homo sapiens) (UniProt Q8IU85); conditions: at 0.1 µM
[19] = biological target: Calcium/calmodulin-dependent protein kinase type 1D (Homo sapiens) (UniProt Q8IU85); conditions: at 1 µM
[20] = biological target: Calcium/calmodulin-dependent protein kinase type II subunit alpha (Homo sapiens) (UniProt Q9UQM7); conditions: at 0.1 µM;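 note: reported values are averages (mean inhibition of CAMK2A)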
Sequence of Calcium/calmodulin-dependent protein kinase type II subunit alpha (Homo sapiens) (Q9UQM7 whole entry): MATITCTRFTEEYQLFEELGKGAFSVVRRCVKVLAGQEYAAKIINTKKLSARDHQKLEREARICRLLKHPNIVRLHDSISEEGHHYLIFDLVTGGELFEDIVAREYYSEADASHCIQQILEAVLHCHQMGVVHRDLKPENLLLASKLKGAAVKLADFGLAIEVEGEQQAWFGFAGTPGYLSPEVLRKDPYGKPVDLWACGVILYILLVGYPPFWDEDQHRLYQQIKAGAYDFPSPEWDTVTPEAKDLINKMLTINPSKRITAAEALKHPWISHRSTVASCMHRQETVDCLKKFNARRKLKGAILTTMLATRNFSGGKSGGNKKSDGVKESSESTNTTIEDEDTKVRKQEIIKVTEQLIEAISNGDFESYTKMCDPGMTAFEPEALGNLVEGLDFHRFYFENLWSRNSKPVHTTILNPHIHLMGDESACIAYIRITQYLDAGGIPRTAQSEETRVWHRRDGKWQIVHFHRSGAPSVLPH

Sequence of Ribosomal protein S6 kinase alpha-6 (Homo sapiens) (Q9UK32 whole entry): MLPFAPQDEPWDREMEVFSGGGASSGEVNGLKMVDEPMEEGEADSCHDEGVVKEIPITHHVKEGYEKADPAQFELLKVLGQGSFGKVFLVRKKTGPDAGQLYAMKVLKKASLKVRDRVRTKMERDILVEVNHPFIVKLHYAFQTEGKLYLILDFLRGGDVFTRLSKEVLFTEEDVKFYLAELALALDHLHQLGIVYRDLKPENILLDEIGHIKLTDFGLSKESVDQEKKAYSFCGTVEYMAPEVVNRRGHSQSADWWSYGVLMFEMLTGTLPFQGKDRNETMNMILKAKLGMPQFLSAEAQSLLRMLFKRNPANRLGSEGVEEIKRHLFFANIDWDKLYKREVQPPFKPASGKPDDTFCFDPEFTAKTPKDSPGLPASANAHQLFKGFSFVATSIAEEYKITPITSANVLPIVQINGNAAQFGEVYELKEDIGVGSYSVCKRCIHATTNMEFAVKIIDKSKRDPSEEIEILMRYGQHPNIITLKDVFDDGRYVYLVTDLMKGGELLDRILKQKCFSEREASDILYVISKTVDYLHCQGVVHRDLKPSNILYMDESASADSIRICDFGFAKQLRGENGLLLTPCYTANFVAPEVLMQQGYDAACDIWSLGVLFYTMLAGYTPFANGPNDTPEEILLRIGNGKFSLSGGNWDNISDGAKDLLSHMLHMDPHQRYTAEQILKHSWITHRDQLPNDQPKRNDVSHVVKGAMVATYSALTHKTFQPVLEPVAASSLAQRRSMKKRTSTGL
Sequence of 5'-AMP-activated protein kinase catalytic subunit alpha-2 (Homo sapiens) (P54646 whole entry, looked up): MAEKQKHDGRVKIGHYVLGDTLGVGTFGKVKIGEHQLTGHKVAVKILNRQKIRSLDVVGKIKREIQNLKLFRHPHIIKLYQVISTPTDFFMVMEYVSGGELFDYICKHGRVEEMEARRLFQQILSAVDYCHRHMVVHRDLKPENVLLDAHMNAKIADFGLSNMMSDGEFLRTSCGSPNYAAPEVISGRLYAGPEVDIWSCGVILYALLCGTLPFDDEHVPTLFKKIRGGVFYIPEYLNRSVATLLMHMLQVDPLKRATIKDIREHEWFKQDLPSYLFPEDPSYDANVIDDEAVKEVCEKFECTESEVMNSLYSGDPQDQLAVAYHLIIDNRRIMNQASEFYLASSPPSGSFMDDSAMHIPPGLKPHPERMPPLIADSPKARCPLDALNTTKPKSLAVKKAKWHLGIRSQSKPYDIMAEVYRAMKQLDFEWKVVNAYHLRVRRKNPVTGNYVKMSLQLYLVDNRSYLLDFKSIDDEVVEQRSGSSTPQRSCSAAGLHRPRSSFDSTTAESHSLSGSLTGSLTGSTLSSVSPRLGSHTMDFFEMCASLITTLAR
Sequence of Calcium/calmodulin-dependent protein kinase type 1D (Homo sapiens) (Q8IU85 whole entry, looked up): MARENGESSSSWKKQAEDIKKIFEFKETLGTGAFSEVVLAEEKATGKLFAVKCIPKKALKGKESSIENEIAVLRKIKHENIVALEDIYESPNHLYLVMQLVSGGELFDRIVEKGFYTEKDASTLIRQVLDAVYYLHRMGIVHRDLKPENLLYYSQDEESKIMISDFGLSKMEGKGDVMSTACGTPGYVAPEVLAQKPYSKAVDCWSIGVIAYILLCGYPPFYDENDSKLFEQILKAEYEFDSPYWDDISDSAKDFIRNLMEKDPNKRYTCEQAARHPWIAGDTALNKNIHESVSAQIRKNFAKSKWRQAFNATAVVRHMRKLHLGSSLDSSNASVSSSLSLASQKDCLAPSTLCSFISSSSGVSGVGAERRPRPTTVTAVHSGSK
Sequence of 5'-AMP-activated protein kinase catalytic subunit alpha-1 (Homo sapiens) (Q13131 whole entry, looked up): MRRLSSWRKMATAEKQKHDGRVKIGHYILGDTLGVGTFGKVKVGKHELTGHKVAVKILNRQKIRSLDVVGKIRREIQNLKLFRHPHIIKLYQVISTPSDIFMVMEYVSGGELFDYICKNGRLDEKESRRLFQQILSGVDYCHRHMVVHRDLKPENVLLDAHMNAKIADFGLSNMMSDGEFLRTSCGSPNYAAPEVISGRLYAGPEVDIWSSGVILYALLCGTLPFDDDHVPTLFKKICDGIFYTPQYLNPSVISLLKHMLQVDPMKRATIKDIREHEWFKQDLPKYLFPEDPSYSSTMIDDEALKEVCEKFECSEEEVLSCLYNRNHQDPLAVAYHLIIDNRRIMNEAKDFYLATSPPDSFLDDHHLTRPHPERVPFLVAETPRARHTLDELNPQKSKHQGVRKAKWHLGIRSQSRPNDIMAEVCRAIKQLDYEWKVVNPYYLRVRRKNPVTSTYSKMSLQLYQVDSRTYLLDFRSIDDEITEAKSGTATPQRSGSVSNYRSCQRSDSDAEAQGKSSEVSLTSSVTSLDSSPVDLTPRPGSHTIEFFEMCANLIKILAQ

Structure (SMILES)	inhibition [1]	inhibition [2]	inhibition [3]	inhibition [4]	inhibition [5]	inhibition [6]	inhibition [7]	inhibition [8]	inhibition [9]	inhibition [10]	inhibition [11]	inhibition [12]	inhibition [13]	inhibition [14]	inhibition [15]	inhibition [16]	inhibition [17]	inhibition [18]	inhibition [19]	inhibition [20]
Nc1nonc1-c1nc2cnccc2n1C1CC1	39.3% and 40.7%	2.58% and 2.55%	12.5% and 16.1%	8.13% and 8.47%	50.4% and 54.2%	20% and 22.1%	61.8% and 65.5%	5.9% and 3.15%	14.3% and 11.5%	1.84% and 3.94%	7.08% and 5.85%	5% and 1.55%	13.1% and 10.2%	5.76% and 4.57%	21.7% and 18.1%	8.42% and 4.02%	27.9% and 27.1%	0.19% and 0.41%	1.1% and 0.69%	4.16% and 0.57%
CC1=C(C(=O)Nc2ccc3[nH]nc(C)c3c2)C(c2ccc(C(F)(F)F)cc2)CC(=O)N1 (stereo not given)	18.9%	2.07%	7.21%	0.38%	5.99%	1.33%	6.15%	4.08%	24.4%	-0.12%	7.41%	6.8%	31.1%	4.32%	21.3%	6.42%	32.6%	0.54%	2.58%	1.45%
O=C(O[C@H]1CN[C@H](C#Cc2cc3ncnc(Nc4ccc5c(cnn5Cc5ccccc5)c4)c3s2)C1)N1CCOCC1	-1.11%	-0.09%	-1.15%	-1.55%	4.74%	-2.07%	0.07%	1.24%	3.86%	2.29%	3.11%	3.37%	4.34%	0.74%	2.54%	1.3%	3.58%	0.26%	1.04%	-0.77%
COc1cccc(Nc2nccc(-c3cnn4ncccc34)n2)c1	4.34%	1.84%	9.81%	7.46%	6.98%	-0.45%	2.03%	2.19%	10.9%	-3.44%	7.99%	52.8%	71%	0.63%	6.67%	0.75%	10.4%	-0.48%	4.71%	4.77%
COc1ccc(-c2nn3ncccc3c2-c2ccnc(Nc3ccc(F)c(F)c3)n2)cc1	1.98%	3.06%	9.35%	5.4%	7.74%	5.09%	6.1%	5.22%	9.36%	2.91%	6.49%	3.92%	5.51%	3.95%	7.79%	5.66%	7.14%	-0.12%	1.91%	3.21%
CN1CCC(C(=O)Nc2n[nH]c3nc(-c4ccc(O)cc4)c(Br)cc23)CC1	12.7% and 9.62%	5.12% and 1.94%	10.4% and 4.16%	3.28% and 2.28%	6.79% and 6.21%	1.96% and 6.46%	6.31% and 0.32%	5.11% and 1.11%	18.7% and 10.6%	3.96% and 2.49%	10.2% and 5.07%	2.41% and 0.87%	12% and 2.56%	5.59% and 6.13%	31.5% and 25.9%	6.63% and 3.74%	36.1% and 27.2%	1.98% and 1.28%	15.6% and 15.7%	3.72% and 2.36%
